Measured values from PubChem BioAssay AID504329 (Southern Research Specialized Biocontainment Screening …, 2011).
Out of some 340,000 compounds screened, about 1,000 (0.29%) were called active. A selection follows. Results with a measured potency or affinity are listed apart. Unmarked numbers belong to inactive results. Cut-off read from the data, not from the text of the source: inconclusive = inhibition above about 27% without an active follow-up result; inactive = below that.

Assay: NS1A inhibition, H1N1 influenza, cell based functional assay (AID 504329)
Conditions: percent inhibition, at 12.5 µM, active compounds read high

Row | Structure (SMILES) | inhibition [%]
1 | Cc1ccc(CNC(=O)CN2C(=O)CSc3ccc(S(=O)(=O)N4CCCCC4)cc32)cc1 | 2.97
2 | COC(=O)c1ccc(CNC(=O)c2coc3ccccc3c2=O)cc1 | -15.6
3 | O=C(COc1ccc(Cl)cc1)NC1CCSC1=O (stereo not given) | -5.86
4 | O=C1CC(NNc2nc3ccccc3s2)C(=O)N1c1ccccc1 (stereo not given) | 2.74
5 | O=C(COC(=O)C1CCC1)c1c[nH]c2ccccc12 | -3.9
6 | CCn1c(=O)[nH]c2cc(C(=O)N3CCN(c4ccccc4)CC3)ccc2c1=O | 5.52
7 | COc1cc2c(cc1OC)CN(c1nc(CN3CCOCC3)nc3sc4c(c13)CCCC4)CC2 | 4.39
8 | O=C(NCC(c1ccco1)N1CCCCC1)c1ccc(S(=O)(=O)Nc2ccccc2)cc1 (stereo not given) | -1.8
9 | COc1ccc(-n2ccnc(SCC(=O)NC3CCCCC3)c2=O)cc1 | -5.37
10 | CCc1cccc2sc(NC(=O)C3CC3)nc12 | -5.24
11 | Nc1c(C=C2C=CC(=O)C=C2)c(=O)nc2snc(SCc3ccccc3)n12 | 11.3
12 | C=CCOc1ccc(C(=O)c2ccccc2)c(OCC(=O)NC2(C#N)CCCC2)c1 | 5.71
13 | COc1ccc2nc3cccc(OC)c3nc2c1 | -1.33
14 | COc1cccc2nc3cc(C)c(C)cc3nc12 | 1.36
15 | OC(CN1CCN(c2ccc(C(F)(F)F)cn2)CC1)c1ccccc1 (stereo not given) | -15
16 | CC(C)(C)N(Cc1ccccc1)C(=O)COC(=O)c1ccc(S(=O)(=O)N2CCOCC2)cc1 | -2.6
17 | COc1ccc(Nc2cc(C)c3ccccc3n2)cc1 | -1.04
18 | COc1ccc(C(=O)N/N=C(\c2ccccc2)c2ccccn2)cc1 | 6.37
19 | COc1cc(C2C3=C(CCCC3=O)Nc3[nH]n(-c4ccccc4)c(=O)c32)ccc1OC(C)=O (stereo not given) | 2.7
20 | COc1ccc(N2CCN(CCC(N)=O)CC2)cc1 | -4.44
21 | NCCCN1CCN(c2ccccc2)CC1 | 11.2
22 | Cn1c(C(=O)NCCCN2CCCCC2)cc2sccc21 | 8.28
23 | CC1CCN(CCCNC(=O)c2cc3sccc3n2C)CC1 | 4.97
24 | CC1(C)NC(=O)N(CC(=O)OCC(=O)c2ccc(F)cc2)C1=O | -8.13

Row | Structure (SMILES) | inhibition [%]
25 | CCOc1ccccc1N1CC(C(=O)Nc2cc(S(C)(=O)=O)ccc2Cl)CC1=O (stereo not given) | -5.65
26 | O=C(O)c1ccc(NCc2nc3ccccc3n2Cc2ccccc2)cc1 | 11.2
27 | NNC(=O)c1sccc1OCc1ccc(Cl)cc1 | 0.97
28 | Cc1noc(C)c1S(=O)(=O)Nc1ccccc1N1CCOCC1 | 0.87
29 | O=C(CCNC(=O)c1ccc([N+](=O)[O-])cc1)Nc1nc2ccccc2[nH]1 | -0.35
30 | O=[N+]([O-])c1ccc(N=Nc2ccc(O)cc2O)cc1 | -9.68
31 | O=S(=O)(Nc1ccc(N=Nc2ccc(O)c3ccccc23)cc1)c1ccccc1 | 5.24
32 | COc1ccc(-c2ccc(/C=C3\C(=O)N(c4ccccc4)N=C3c3ccccc3)o2)c([N+](=O)[O-])c1 | 10.3
33 | O=C1ON=C(c2ccccc2)/C1=C/c1ccc(-c2ccccc2[N+](=O)[O-])o1 | -1.51
34 | CC(C)Cc1nnc(NC(=O)CCC(=O)NCc2ccccc2Cl)s1 | -2.08
35 | CC(=O)Nc1ccc2nc(NC(=O)COc3ccccc3Cl)sc2c1 | -0.9
36 | COc1ccc(C(=O)Nc2ccc(N3CCN(C)CC3)cc2)cc1 | 1.09
37 | CN1CCN(c2ccc(NC(=O)Oc3ccccc3)cc2)CC1 | 17.8
38 | CC(C)Oc1cccc(C(=O)Nc2ccc(N3CCN(C)CC3)cc2)c1 | -2.02
39 | C=CC(=O)Nc1cccc(Oc2ccnc3[nH]ccc23)c1 | 19.9
40 | Cc1ccc(S(=O)(=O)N2CCN(C(=O)COC(=O)/C=C/c3ccccc3[N+](=O)[O-])CC2)c(C)c1 | 0.45
41 | CC(NCC(=O)Nc1ccccc1C(=O)NC1CC1)c1cccs1 (stereo not given) | -16.2
42 | CCOC(=O)c1c(NC(=O)c2ccccc2)sc2c1CCc1ccccc1-2 | -10.9
43 | COc1ccc(OC)c2c1C(=O)C(Cl)=C(Cl)C2=O | 24.7
44 | COc1ccc2noc3c2c1C(=O)c1ccccc1-3 | 7.47
45 | COCCN1C(=O)N[C@@H](c2ccccc2)[C@H](C(=O)OC)[C@H]1C | -12.7
46 | CC1(C)Oc2ccc3ccc(=O)oc3c2/C(=C/NNC(N)=O)C1=O | -7.94
47 | CC1(C)Oc2ccc3ccc(=O)oc3c2C(/C=N/O)=C1Cl | -10.3
48 | Cc1ccc(NC(=O)NNC(=O)CN2C(=O)COc3ccccc32)cc1 | -2.65

Row | Structure (SMILES) | inhibition [%]
49 | Cc1cccc(OC(=O)c2cccnc2)c1C | -8.58
50 | CC(C)c1nnc(NC(=O)C2CCCN(C(=O)Nc3ccc(F)cc3)C2)s1 (stereo not given) | -2.41
51 | CCOC(=O)C1CCN(C(=O)C2CCC(=O)N(Cc3cccc(C(F)(F)F)c3)C2)CC1 (stereo not given) | 11.5
52 | CC(=O)NCCn1c(C)cc2ccccc21 | -2.59
53 | Cc1cc2ccccc2n1CCNC(=O)C(C)C | 4.98
54 | O=C(OCc1ccccc1F)c1cc([N+](=O)[O-])ccc1N1CCOCC1 | 12.7
55 | CCC(=O)NC(c1ccc(C)cc1)c1cc([N+](=O)[O-])c2cccnc2c1O (stereo not given) | 27.3
56 | CC(C)C(=O)NC(c1cccs1)c1cc([N+](=O)[O-])c2cccnc2c1O (stereo not given) | 7.53
57 | CC(C)C(=O)NC(c1ccccc1)c1cc([N+](=O)[O-])c2cccnc2c1O (stereo not given) | 3.43
58 | CC(=O)NC(c1ccc(C)cc1)c1cc([N+](=O)[O-])c2cccnc2c1O (stereo not given) | 22
59 | CCCC(=O)NC(c1ccco1)c1cc([N+](=O)[O-])c2cccnc2c1O (stereo not given) | 4.57
60 | CCCC(=O)NC(c1cccs1)c1cc(Cl)c2cccnc2c1O (stereo not given) | -9.38
61 | Cc1ccc(NC(=O)c2cc(-c3ccccc3)n[nH]2)cc1 | -9.32
62 | COc1ccc(NC(=O)CSc2nnc(C(C)C)n2N)cc1 | 2.67
63 | O=C(Cn1c2c(c(=O)n3ncnc13)CCC2)N/N=C/c1ccc(Cl)cc1 | -0.52
64 | CCn1ncc(Br)c1C(=O)Nc1nccs1 | 8
65 | COC(=O)/C=C/c1ccc(OC(=O)c2ccncc2)cc1 | -0.93
66 | CC(=O)C1=C(c2ccccc2)OC(N)=C(C#N)C1c1ccccc1C (stereo not given) | 7.47
67 | Cn1c(CC(=O)Nc2ccccc2F)nnc1SCC(=O)NC1CCCC1 | 4.61
68 | Cc1cccc(N=C2NC(=O)c3cc([N+](=O)[O-])ccc32)c1 | -0.91
69 | O=[N+]([O-])c1ccc2c(c1)C(=Nc1ccccc1)c1ccccc1-2 | 19.1
70 | COc1ccc(CCNCc2ccccc2)cc1 | -9.83
71 | COc1ccc(CCNCc2ccccc2F)cc1 | -20.5
72 | COc1ccc(CC(=O)NCCC2=CCCCC2)cc1 | 10.7

Row | Structure (SMILES) | inhibition [%]
73 | COc1ccc(C(=O)NCCC2=CCCCC2)cc1 | -1.2
74 | CCN1C[C@@H]2[C@@H]3C(=O)N(Cc4ccccc4)C(=O)[C@@H]3[C@](CC)(C(=O)OC)N2C1=NC1CCCCC1 | -28.6
75 | Cc1ccc(NC(=O)C2CCN(S(=O)(=O)c3ccc4c(c3)C(C)(C)C(=O)N4C)CC2)c(C)c1 | 8.27
76 | CCCn1c(N)c(N(CCOC)C(=O)COC(=O)CSc2cc(C)c3ccccc3n2)c(=O)[nH]c1=O | -17.1
77 | Cc1cc(/C=C2\SC(=S)N(C)C2=O)c(C)n1-c1cccc(O)c1 | -1.47
78 | COc1ccc(O)c(/C=C2/SC(=S)N(Cc3ccccc3)C2=O)c1 | 8.37
79 | Cc1cc(/C=C2\SC(=S)N(C)C2=O)c(C)n1-c1ccccc1O | 6.77
80 | CN1C(=O)/C(=C\c2ccccc2OCc2ccccc2)SC1=S | 10.4
81 | CC(=O)c1c(C)[nH]c(C(=O)NC2=NCCS2)c1C | 7.87
82 | O=C(CN1C(=O)NC2(CCCCC2)C1=O)Nc1cc(C(F)(F)F)ccc1N1CCOCC1 | -9.76
83 | COc1ccccc1Oc1c(C)oc2c(CN(C)C)c(O)ccc2c1=O | 12.9
84 | COc1ccc(N/N=C(\C#N)C(=N)N2CCOCC2)cc1 | 0.407
85 | Cc1[nH]c(=O)[nH]c(=O)c1CSCC(=O)OCC(=O)Nc1ccccn1 | -14.1
86 | CCCCSCc1[nH]c(=O)[nH]c1C(=O)CCCCC(=O)OCC | 1.07
87 | O=C(CCCC(=O)OCC(=O)NC1CCCC1)Nc1ccccn1 | -6.66
88 | CCOC(=O)CCCCC(=O)c1[nH]c(=O)[nH]c1CSCCO | 12.6
89 | O=C(CP(=O)(O)CC(=O)c1ccccc1)c1ccccc1 | 5.59
90 | O=C1c2cccnc2C(=O)N1CNc1ccc(Cl)cc1 | 3.28
91 | COc1cccc(C(=O)NCCS(=O)(=O)NCc2cccnc2)c1 | -2.08
92 | CC(C)CCNC(=O)C(CC(C)C)N(Cc1ccc2c(c1)OCO2)C(=O)c1snc(C(N)=O)c1N (stereo not given) | 6.77
93 | C=CCC1(C#N)C(SC)=NC2=C(C(=O)CC(C)(C)C2)C1c1ccc(Br)cc1 (stereo not given) | -5.14
94 | O=C(CN1C(=O)COc2ccccc21)Nc1ccccc1F | 2.27
95 | O=C(CN1C(=O)COc2ccccc21)Nc1ccc2c(c1)OCCO2 | 0.43
